Results on 5 compounds are retold here after PubChem BioAssay.

The viability is a read-out of living cells in per cent, often relative to untreated cells. A word on the inhibition: it is the change of the read-out against control, counted positive when it falls.

Experiment [1] can be described thus: Her2 expression decrease, cell viability multiplex – SKBR3 breast tumor cells, AlphaScreen, ATP viability, primary screen (AID 461;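 active = Her2 level under about 52% in both replicate screens, with viability over 70% of control, limit read from the data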;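 as to Her2 level: lower value means less Her2 protein in the cells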;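 as to viability: percent of carrier control wells set as 100% viability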). The settings on record: SKBR3 Her2 protein level, 18-24 h, measured here: SKBR3 viability, ATP luminescence, at 10 µM. A general note: Bead proximity is the source of the signal in Alpha formats.
For experiment [2], the target named is Receptor tyrosine-protein kinase erbB-2 (Homo sapiens) (UniProt P04626). Described as above. The settings on record: 18-24 h, at 10 µM, stronger effect = lower value.
The nature of experiment [3]: reduced viability of SK-BR-3 breast cancer cells – cell-based, 24 h, human, pilot screen (AID 572).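 Also: compound exposure lasted between 18 and 24 h rather than exactly 24 h; 100% = carrier-treated control wells.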 To be noted: SK-BR-3 viability, CellTiter-Glo luminescence, at 10 µM, stronger effect = lower value.
A short description of experiment [4]: HUVEC growth inhibition – cell-based, human, primary screen (AID 575;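 active = viability at or below 30% in both replicate assays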;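 also: 100% = median of untreated cell wells with 0.1% DMSO on each plate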). The settings on record: HUVEC proliferation, CellTiter-Glo luminescence, 72 h; at 10 µM; stronger effect = lower value. (In ATP-based viability assays light output follows the ATP content of the culture.)
Experiment [5] in a line: H69AR cell proliferation blockers – human, duplicate replicates, primary screen (AID 580;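 active = viability at or under a set limit in both replicates, limit being median viability minus 3 SD, cut at about 48% in these data, passing the limit was not always enough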;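 also: 100% = mean luminescence of untreated wells and 0% = no signal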). To be noted: H69AR lung tumor cells viability, ATP luminescence, 72 h; at 10 µM; stronger effect = lower value.
Experiment [6] can be described thus: MRP1 drug-resistance reversers in H69AR cells – cell-based, doxorubicin co-treatment, pilot screen (AID 601;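 active = viability loss from added drug above about 55%, and viability with drug at most 40%, in both replicates, limit read from the data, passing the limit was not always enough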). The settings on record: CellTiter-Glo, 72 h, at 10 µM; for differential viability (reversal): stronger effect = higher value.
A short description of experiment [7]: yeast transport mutant growth inhibition pilot in 384-well plates, post-Golgi transport modulator project (AID 636; in the data active = inhibition above about 31%). To be noted: absorbance 615 nm, about 18 h, stronger effect = higher value.
A short description of experiment [8]: growth suppression of yeast trafficking mutant, preliminary HTS, modulators of trafficking downstream of Golgi apparatus project, 1536-format plate, OD 615 nm (AID 637; in the data active = inhibition above about 30%). The settings on record: yeast transport mutant growth, absorbance 615 nm, 18 h; stronger effect = higher value.
Experiment [9] is described as follows: S. cerevisiae growth inhibition in permissive medium (OD615), pilot counter-assay for S. cerevisiae lifespan shortening project, permissive growth control (AID 705;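 active = growth inhibition above 25% in both replicates, a cutoff set 3 SD above the mean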). The settings on record: OD615, 24 h, at 10 µM, stronger effect = higher value.
Experiment [10] is described as follows: S. cerevisiae growth inhibition in restrictive medium, OD615, pilot screen, restrictive growth control, yeast lifespan reduction project (AID 706;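 active = growth inhibition above a set limit, 3 SD over mean compound inhibition, in both replicates, cut at about 43% in these data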;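 also: modified DeaD lifespan yeast strain shifted to restrictive glucose medium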). To be noted: OD615, 48 h, at 10 µM, stronger effect = higher value.
A short description of experiment [11]: doxorubicin toxicity protection in MRP-1 cells – H69AR cells, CellTiter-Glo, duplicate, MRP-1 activator project, pilot screen (AID 807;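 active = viability increase at or above a cutoff of the median across tested compounds plus 3 SD, cut at about 8.5% in these data, passing the limit was not always enough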;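 also: compound pretreatment 18-22 h then 72 h combined with doxorubicin; 0% = doxorubicin alone and 100% = vehicle without doxorubicin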). The settings on record: H69AR viability with doxorubicin, CellTiter-Glo luminescence; at 10 µM; stronger effect = higher value.
Experiment [12] is described as follows: viability of HCT116 without oncogenic beta-catenin – human colon tumor cells, pilot screen (AID 823;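 active = cell viability at or below a set limit in both duplicate runs, the limit being the all-compound median minus 4 SD, cut at about 23% in these data, passing the limit was not always enough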;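 also: 0% = wells killed by 20 µM Hyamine and 100% = untreated DMSO cell wells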). To be noted: HCT116 beta-catenin knockout viability, CellTiter-Glo, 60 h; at 10 µM; stronger effect = lower value.
A short description of experiment [13]: viability of PTEN-null HCT116 cells – cell-based, HCT116 clonal line, CellTiter-Glo, pilot screen (AID 824;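 active = viability at or below 27.92% in each of two runs, the all-compound median minus 4 SD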;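 also: 0% = 20 µM Hyamine control and 100% = vehicle cell control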). The settings on record: HCT116 PTEN-deleted viability, 60 h, at 10 µM, stronger effect = lower value.
Experiment [14] in a line: RAM pathway blockade in budding yeast – dse1pr::URA3 reporter, 5-FOA selection, pilot screen (AID 869;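 active = inhibition over a set limit, the all-compound mean plus 3 SD, in both replicate runs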;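 also: 0% = DMSO wells with no growth and 100% = 10 µM 1-NA-PP1 with full growth; RAM network block rescues cells from 5-FOA so hits raise OD615 growth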). To be noted: S. cerevisiae dse1pr::URA3 5-FOA growth, OD615, 2 d; at 10 µM; stronger effect = higher value; strain carries analog-sensitive mutant Cbk1 kinase.
The nature of experiment [15]: RAM signaling pathway blockade in yeast – S. cerevisiae, Pdr1DBD-CYC8 efflux-inhibited sensitized strain, primary screen (AID 1298;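 active = RAM network inhibition above 8.4% in each of two replicates, 3 SD over the compound average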;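 also: 0% = DMSO untreated cells without growth and 100% = 10 µM 1-NA-PP1 full growth; higher means more yeast growth rescued from 5-FOA killing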). To be noted: S. cerevisiae cbk1-as DSE1-URA3 strain, 5-FOA growth OD615, 2 d; at 50 µM; stronger effect = higher value.
[16] abbreviates: H69AR cells + 2 uM doxorubicin, measured here: viability with 2 uM doxorubicin, stronger effect = lower value.
[17] abbreviates: H69AR cells, compound alone cytotoxicity.

Results filed as inconclusive are left out. Active and inactive are the calls of the source.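 The calls were made as follows, unless noted: active = viability at or below 10% of carrier control in both of two separate runs; inconclusive = viability at or below 10% in only one of the two runs; inactive = the rest.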

Sequence of Receptor tyrosine-protein kinase erbB-2 (Homo sapiens) (P04626 whole entry, looked up): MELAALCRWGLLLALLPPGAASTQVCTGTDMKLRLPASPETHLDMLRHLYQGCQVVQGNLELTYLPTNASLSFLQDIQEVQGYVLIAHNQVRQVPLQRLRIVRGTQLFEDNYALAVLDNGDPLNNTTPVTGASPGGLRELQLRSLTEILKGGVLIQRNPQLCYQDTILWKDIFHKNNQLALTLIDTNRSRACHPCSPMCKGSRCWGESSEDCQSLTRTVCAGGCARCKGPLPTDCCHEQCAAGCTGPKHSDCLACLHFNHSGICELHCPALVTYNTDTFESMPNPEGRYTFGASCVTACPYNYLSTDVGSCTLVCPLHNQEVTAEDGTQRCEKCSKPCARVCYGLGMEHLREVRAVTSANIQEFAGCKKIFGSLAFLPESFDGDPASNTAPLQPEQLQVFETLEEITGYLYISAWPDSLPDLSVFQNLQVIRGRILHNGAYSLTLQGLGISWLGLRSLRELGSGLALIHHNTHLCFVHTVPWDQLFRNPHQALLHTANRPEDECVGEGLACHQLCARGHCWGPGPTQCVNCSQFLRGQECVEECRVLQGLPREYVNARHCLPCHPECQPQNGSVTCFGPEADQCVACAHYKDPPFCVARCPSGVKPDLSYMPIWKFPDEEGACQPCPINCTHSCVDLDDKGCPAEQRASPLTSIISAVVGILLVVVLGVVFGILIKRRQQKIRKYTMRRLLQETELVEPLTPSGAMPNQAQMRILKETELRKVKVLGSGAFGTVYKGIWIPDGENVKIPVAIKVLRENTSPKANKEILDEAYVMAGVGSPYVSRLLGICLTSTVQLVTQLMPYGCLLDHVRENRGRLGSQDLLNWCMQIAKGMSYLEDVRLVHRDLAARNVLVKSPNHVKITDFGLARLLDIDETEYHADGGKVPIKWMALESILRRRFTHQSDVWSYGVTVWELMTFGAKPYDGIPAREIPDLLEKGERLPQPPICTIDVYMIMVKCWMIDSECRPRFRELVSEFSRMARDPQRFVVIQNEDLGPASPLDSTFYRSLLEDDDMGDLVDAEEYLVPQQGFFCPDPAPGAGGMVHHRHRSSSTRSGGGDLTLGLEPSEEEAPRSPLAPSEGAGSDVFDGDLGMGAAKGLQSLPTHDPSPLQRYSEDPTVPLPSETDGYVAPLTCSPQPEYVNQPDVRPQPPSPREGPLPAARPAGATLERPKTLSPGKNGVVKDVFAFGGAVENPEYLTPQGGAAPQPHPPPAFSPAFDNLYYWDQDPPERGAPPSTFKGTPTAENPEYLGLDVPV

In the case of `COc1cc(NC(=O)C2CCCN2S(=O)(=O)c2cccc3cccnc23)cc(OC)c1OC` (stereo not given), the viability was 72% in experiment [1]; 72% (inactive) in experiment [3]; 87.6% (inactive) in experiment [4]; 82.2% (inactive) in [5]; 88.3% in experiment [6] (setting [16]); 82.2% in experiment [6] (setting [17]). The viability in [12] and in [13] was 79.4% (inactive) each time. Besides, the Her2 level in experiment [2] is 81% (inactive). Also, in [6] (H69AR cells + 2 uM doxorubicin), the differential viability (reversal) was -6.16% (inactive). Besides, the inhibition in [7] is -1.67% (inactive); in [8] it was 1.5% (inactive); in [14], 0.905% (inactive). The results for the growth inhibition in experiment [9] and in [10] were 0.6% (inactive) and -10.7% (inactive), respectively. Besides, the viability increase in experiment [11] is -5.34% (inactive). The RAM network inhibition in [15] is 2.32% (inactive).

Take `CCOc1ccc(CCN2C(=O)C3C4C=CC(C4)C3C2=O)cc1OCC` (stereo not given): the viability in experiment [1] was 96%; in [3] it was 96% (inactive); in experiment [4], 97.7% (inactive); in experiment [5] it was 87.9% (inactive); in [6] (setting [16]), 83.4%; in experiment [6] (setting [17]), 87.9%. In addition, the viability in experiment [12] is 102% (inactive); in experiment [13], 101% (inactive). The Her2 level in experiment [2] is 93.5% (inactive). Also, the differential viability (reversal) in experiment [6] (H69AR cells + 2 uM doxorubicin) is 4.56% (inactive). Also, the inhibition in experiment [7] is -6.27% (inactive); in [8], -1.67% (inactive); in [14], 1.38% (inactive). Further, the growth inhibition in experiment [9] is 0.49% (inactive); in experiment [10], 3.99% (inactive). Besides, in [11], the viability increase is -0.38% (inactive). In addition, the RAM network inhibition in experiment [15] was 1.5% (inactive).

As to `O=C(COC(=O)C1CC2C=CC1C2)Nc1ccc2c(c1)OC(F)(F)O2` (stereo not given), the viability in [1] is 119%; in experiment [3] it was 119% (inactive); in [4], 84.2% (inactive); in experiment [5], 94.3% (inactive); in experiment [6] (setting [16]) it was 95.5%; in experiment [6] (setting [17]) it was 94.3%. For the same compound, the viability in experiment [12] is 89.2% (inactive); in experiment [13], 96.2% (inactive). For the same compound, the Her2 level in experiment [2] is 89.5% (inactive). The differential viability (reversal) in experiment [6] (H69AR cells + 2 uM doxorubicin) was -1.17% (inactive). The inhibition in [7] was -1.95% (inactive); in [8] it was -0.49% (inactive); in experiment [14], 1.08% (inactive). Moreover, the growth inhibition in [9] is -9.33% (inactive); in [10], 3.8% (inactive). Moreover, the viability increase in experiment [11] is 3.74% (inactive). The RAM network inhibition in experiment [15] is -2.17% (inactive).

For the compound `COc1ccccc1-c1cc2nc(C)c(CCC(=O)NCc3ccco3)c(C)n2n1`, the viability in experiment [1] is 80%; in [3], 80% (inactive); in experiment [4] it was 88% (inactive); in experiment [5], 89.9% (inactive); in experiment [6] (setting [16]), 88.3%; in experiment [6] (setting [17]), 89.9%. Further, the viability in experiment [12] was 97.2% (inactive); in experiment [13], 98.1% (inactive). Besides, the Her2 level in [2] is 88% (inactive). In addition, in experiment [6] (H69AR cells + 2 uM doxorubicin), the differential viability (reversal) was 1.59% (inactive). Also, the figures for the inhibition in [7], in experiment [8] and in experiment [14] were -2.69% (inactive), 0.33% (inactive) and 1.53% (inactive), respectively. In addition, the growth inhibition in experiment [9] was -2.34% (inactive); in experiment [10] it was -6.24% (inactive). Further, the viability increase in [11] is -3.72% (inactive). Moreover, in [15], the RAM network inhibition is 4.36% (inactive).

Turning to `CCCNC(=O)CS(=O)(=O)Cc1nc(-c2cccc(OC)c2)oc1C`, the viability in [1] is 86%; in [3], 86% (inactive); in experiment [4] it was 109% (inactive); in experiment [5], 87.7% (inactive); in [6] (setting [16]) it was 91.7%; in experiment [6] (setting [17]), 87.7%. Also, the viability in experiment [12] was 93.1% (inactive); in [13], 87% (inactive). Moreover, the Her2 level in experiment [2] is 90.5% (inactive). For the same compound, in [6] (H69AR cells + 2 uM doxorubicin), the differential viability (reversal) is -3.96% (inactive). Moreover, the values for the inhibition in experiment [7], in [8] and in experiment [14] were -0.53% (inactive), 8.2% (inactive) and 0.365% (inactive), respectively. Also, the growth inhibition in experiment [9] is 7.42% (inactive); in [10], -2.08% (inactive). Moreover, in experiment [11], the viability increase was -0.31% (inactive). Moreover, the RAM network inhibition in [15] is -0.47% (inactive).
